GAA850 FXN act – FXN promoter activators, primary screen, cell-based, luciferase luminescence, HEK293 lucGAA850 | activation, % at 6 µM | hit rate 0.56% among 360,000 | HEK293 lucGAA850 FXN promoter luciferase reporter, 24 h; percent of 10 µM SAHA response;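 active means activation above the average of all compounds screened plus 3 SD, cutoff fixed separately per campaign, cut at about 7.5% in these data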;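 further: 0% = DMSO wells and 100% = 10 µM SAHA wells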
AHR act – AHR activators, primary screen, cell-based, luminescence, luciferase reporter, human; Aryl hydrocarbon receptor (Homo sapiens), P35869; AHR-responsive luciferase reporter cells; activation, % at 5 µM; hit rate 2.5% among 320,000; AID 2796, 2010; in the data active means activation above about 47%;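 further: 0% = vehicle wells and 100% = reference agonist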
Target sequence (P35869 whole entry, looked up): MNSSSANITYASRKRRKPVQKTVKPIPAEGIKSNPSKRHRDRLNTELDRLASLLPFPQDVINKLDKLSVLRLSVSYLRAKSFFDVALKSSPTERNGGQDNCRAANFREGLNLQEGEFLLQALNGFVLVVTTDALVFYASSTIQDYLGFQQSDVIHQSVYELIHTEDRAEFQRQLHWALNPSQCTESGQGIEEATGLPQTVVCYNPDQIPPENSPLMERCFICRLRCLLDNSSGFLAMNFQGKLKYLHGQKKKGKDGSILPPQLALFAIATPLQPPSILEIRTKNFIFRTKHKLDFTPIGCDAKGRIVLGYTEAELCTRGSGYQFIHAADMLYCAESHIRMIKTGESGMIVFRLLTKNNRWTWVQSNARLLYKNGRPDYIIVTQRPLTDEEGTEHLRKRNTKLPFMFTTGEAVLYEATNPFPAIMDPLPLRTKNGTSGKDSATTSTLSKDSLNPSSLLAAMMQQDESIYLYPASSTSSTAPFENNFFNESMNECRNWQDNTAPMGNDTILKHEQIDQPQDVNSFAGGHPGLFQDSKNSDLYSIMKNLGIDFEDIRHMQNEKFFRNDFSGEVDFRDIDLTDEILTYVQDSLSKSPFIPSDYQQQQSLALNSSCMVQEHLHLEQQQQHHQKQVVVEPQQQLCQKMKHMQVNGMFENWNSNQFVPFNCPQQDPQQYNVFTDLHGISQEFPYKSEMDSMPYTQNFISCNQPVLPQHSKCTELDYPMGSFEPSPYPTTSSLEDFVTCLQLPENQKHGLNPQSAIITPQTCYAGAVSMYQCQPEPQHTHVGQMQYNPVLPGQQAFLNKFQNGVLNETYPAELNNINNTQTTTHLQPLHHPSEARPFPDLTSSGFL
HSF-1 act – HSF-1 activators, primary screen, NIH3T3-HGL cells, MG132 stress, luminescence, single point. NIH3T3-HGL HSF-1 luciferase reporter, 8 h; 100% = twice DMSO control signal. activation, % at 9 µM. hit rate 1.7% among 300,000. AID 504408, 2011;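 active means mean replicate activation of at least 50% with a set share of replicates each reaching 50%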;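 further: 0% = median of the neutral control wells and 100% = twice that signal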
HSF1 inhib – HSF1 inhibitors in luciferase reporter cells, primary screen, cell-based, NIH3T3, luminescence | activity change, negative = inhibition, % at 7.5 µM (by protocol) | AID 2098, 2009 | hit rate 0.77% among 300,000 | NIH3T3-HGL HSE-luciferase, MG132-induced, luminescence 8 h; active compounds read low;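 active means more than half of replicate wells show activity change below -50%, luminescence cut by over half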;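 further: luciferase reports HSF-1 transcriptional activity via heat shock element; 0% = median of DMSO wells and -100% = zero luminescence signal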
DAX1 inh – DAX1 (NR0B1) inhibitors, primary screen, cell-based, HEK293, Gal4-DAX1, luciferase luminescence; AID 504766, 2011; hit rate 0.99% among 340,000; HEK293 Gal4-DAX1 luciferase reporter; Nuclear receptor subfamily 0 group B member 1 (Homo sapiens), P51843; inhibition, % at 6.75 µM;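 active means inhibition above the mean over all tested compounds plus 3 SD, cut at about 4.2% in these data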;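 further: 0% = DAX1-transfected cells with DMSO and 100% = empty-vector control cells with DMSO; inhibition shows as a rise in luminescence from relieved DAX1 repression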
The depositor's hits bear a star. This is a sample that favours compounds with a hit; in the whole collection about 5.4% have one here.

CC1CC(C)CN(S(=O)(=O)c2ccc(C(=O)N3CCOCC3)cc2)C1 (stereo not given) was read as GAA850 FXN act 0.7, AHR act 5.9, HSF-1 act -1.5, HSF1 inhib -1.6 and DAX1 inh 1.1.
For CC(=O)Nc1sc2c(c1-c1nc3ccccc3s1)CN(C(C)C)CC2 the results were GAA850 FXN act 22.7*, AHR act 73.7* and DAX1 inh 1.0.
`CN(CC(=O)Nc1ccc(F)c(F)c1F)C(=O)c1ccc(-n2cncn2)c([N+](=O)[O-])c1` gave GAA850 FXN act -1.0, AHR act 4.7, HSF-1 act 3.7, HSF1 inhib 1.5 and DAX1 inh -0.4.
CC(C)SC1=NC(C)(C)C=C(/C=C/c2c(Cl)cccc2Cl)N1 was read as GAA850 FXN act 0.6, AHR act 8.0, HSF-1 act 32.3, HSF1 inhib 28.3 and DAX1 inh 0.0.
Cc1ccccc1-c1nc2cc(NC(=O)C3CC3)ccc2o1 was read as GAA850 FXN act 3.7, AHR act -7.3, HSF-1 act 90.9*, HSF1 inhib 58.8 and DAX1 inh 1.4.
`Cc1ccc(S(=O)(=O)CCC(=O)OCn2nnc3ccccc3c2=O)cc1` gave GAA850 FXN act 0.9, AHR act 0.6, HSF-1 act 17.6, HSF1 inhib 2.9 and DAX1 inh 0.7.
COc1ccc(/C=C/C(=O)Nc2ccccc2C(=O)NCC(c2ccc(OC)cc2)N(C)C)cc1 (stereo not given) was read as GAA850 FXN act -4.9, AHR act 7.0, HSF-1 act -59.7, HSF1 inhib -59.5* and DAX1 inh -1.4.
Screening Cn1c(=O)[nH]c(=O)c2c1nc(SCCCO)n2CCCc1ccccc1 returned GAA850 FXN act 3.9, AHR act 3.4, HSF-1 act 26.4, HSF1 inhib 3.4 and DAX1 inh -0.5.
Screening Oc1ccc(CN2CCCc3ccccc32)c2cccnc12 returned GAA850 FXN act 2.8, AHR act 5.7, HSF-1 act -70.3, HSF1 inhib -68.6* and DAX1 inh -0.1.
Screening COc1ccc(Nc2nc(OC)nc(N3CCOCC3)n2)cc1 returned GAA850 FXN act 3.1, AHR act 51.3*, HSF-1 act -6.4, HSF1 inhib 0.0 and DAX1 inh 0.5.
COc1ccc2nc3cc(Cl)ccc3c(Nc3ccc(O)c(CN4CCN(C)CC4)c3)c2c1 was read as GAA850 FXN act 1.9 and DAX1 inh 4.3*.
O=C1NC(=O)/C(=C/c2ccccc2OCc2ccccc2)S1 was read as GAA850 FXN act 1.1, AHR act 6.5, HSF-1 act -5.5, HSF1 inhib 4.4 and DAX1 inh -0.3.
`Fc1ccccc1CSc1nnc(-c2ccccc2)o1` gave GAA850 FXN act 4.5, AHR act 0.9, HSF-1 act 37.1, HSF1 inhib 20.8 and DAX1 inh 2.6.
For COc1ccc(/C(C)=N/NC(=O)CNC(=O)/C=C\c2ccccc2)c(OC)c1 the results were GAA850 FXN act -0.7, AHR act 4.7, HSF-1 act -68.8, HSF1 inhib -65.9* and DAX1 inh -0.1.
For Cc1cc(Cl)ccc1NC(=O)C1COc2ccccc2O1 (stereo not given) the results were GAA850 FXN act 2.7, AHR act 8.6, HSF-1 act 52.8*, HSF1 inhib 12.7 and DAX1 inh 0.7.
`Cc1ccc(-c2nnc(-c3cccc4ccccc34)o2)cc1` gave GAA850 FXN act 3.0 and DAX1 inh -0.6.
Screening O=C(NCc1ccncc1)Nc1ccc(Cl)cc1Cl returned GAA850 FXN act 0.2, AHR act 48.5*, HSF-1 act -3.6, HSF1 inhib -3.3 and DAX1 inh 0.1.
Screening COc1cc(SC)ccc1C(=O)NCC1CCCO1 (stereo not given) returned GAA850 FXN act -0.1, AHR act 5.7, HSF-1 act -80.0, HSF1 inhib -74.0* and DAX1 inh 0.6.
For COc1cc(CNCCO)ccc1OCCc1ccccc1 the results were GAA850 FXN act 1.3, AHR act -3.4, HSF-1 act -25.9, HSF1 inhib -12.9 and DAX1 inh 0.6.
CC(C)n1cc(/C=N/Nc2ccc(Cl)c(C(=O)O)c2)c2ccccc21 was read as GAA850 FXN act 1.7, AHR act 19.8, HSF-1 act 0.5, HSF1 inhib -4.7 and DAX1 inh 4.5*.

Screens deposited in PubChem by several laboratories.
